This is an account of results in PubChem BioAssay AID777 (Sanford-Burnham Center for Chemical Genomics, 2007).

Screen size: about 96,000 compounds; about 19,000 (20%) were called active. A selection follows. Values without a mark were called inactive.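 How the source made its calls: active means blocking of liver enzyme CYP2C9 beyond about 50% at 5 µM (limit read from the data); inactive means the rest.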

Cytochrome P450 2C9 (Homo sapiens), sequence (P11712 whole entry, looked up): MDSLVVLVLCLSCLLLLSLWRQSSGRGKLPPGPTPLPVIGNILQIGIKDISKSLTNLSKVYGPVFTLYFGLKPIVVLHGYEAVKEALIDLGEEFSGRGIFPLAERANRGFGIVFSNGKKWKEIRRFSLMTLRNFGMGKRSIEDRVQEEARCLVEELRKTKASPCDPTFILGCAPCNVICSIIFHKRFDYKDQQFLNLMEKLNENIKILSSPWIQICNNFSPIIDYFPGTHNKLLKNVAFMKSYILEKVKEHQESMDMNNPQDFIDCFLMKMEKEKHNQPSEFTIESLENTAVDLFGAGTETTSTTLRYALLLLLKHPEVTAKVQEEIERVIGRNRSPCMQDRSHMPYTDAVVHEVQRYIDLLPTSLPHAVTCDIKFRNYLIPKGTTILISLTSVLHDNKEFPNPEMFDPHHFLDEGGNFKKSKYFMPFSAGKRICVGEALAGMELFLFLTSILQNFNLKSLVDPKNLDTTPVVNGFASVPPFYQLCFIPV

This test has as its target Cytochrome P450 2C9 (Homo sapiens) (UniProt P11712). The test is described as follows: blockers of cytochrome P450 2C9 activity – biochemical, luminescence, ADME assay, primary screen (AID 777). To be noted: CYP2C9 Supersomes, luciferin-H conversion, at 5 µM, stronger effect = higher value.
Take `Cc1cc(C(=O)COC(=O)CCCN2C(=O)c3ccccc3C2=O)c(C)n1C`: the inhibition (usually the drop in the measured response relative to a control, in per cent) was -21.1%. Consider `O=C(Nc1ccn(Cc2ccc(F)cc2)n1)c1ccncc1`, for which the inhibition was 92.9% (active). As for `CC(=O)N=c1ncn(CC(COC(C)=O)OC(C)=O)c2nc[nH]c12` (stereo unspecified), the inhibition was 10.5%. Turning to `CCCCCCC(=O)Nc1nc(C)c(-c2csc(Nc3cccc(OC)c3)n2)s1`, the inhibition was 19.4%.

For the compound `CCOCCCN1C(=O)CN(C2CCCCC2)C(=O)C1c1ccc(OCC)c(OC)c1` (stereo unspecified), the inhibition was 15.3%. Turning to `Cn1cccc1Cc1nnc(SCC(=O)NCCc2ccccc2)n1-c1ccc(F)cc1`, the inhibition was 48.3%.

On to `C=CCn1c(=S)[nH]c2nc3c(cc2c1=O)COC(C)(C)C3`, for which the inhibition was 31.2%.

As for `CCC1C(C#N)=C(SC)NC2=C1C(=O)CC(C)(C)C2` (stereo unspecified), the inhibition is 19%.

As for `Cc1ccccc1N/N=C/c1ccc(N2CCOCC2)cc1`, the inhibition is -0.6%.

Take `CC(C)(C)N1CC(c2nc3ccccc3n2Cc2ccc(F)cc2)CC1=O` (stereo unspecified): the inhibition was 22.8%. As to `CC(=O)NC(Cc1ccc(F)cc1)C(=O)O` (stereo unspecified), the inhibition was 6.7%. With `CS(=O)(=O)N(CC(=O)N1CCN(Cc2ccccc2)CC1)c1ccc2c(c1)OCCO2`, the inhibition is -0.9%.

Turning to `CCOc1ccc(Nc2nc(Cc3nnc(SCC(=O)c4ccc(C)cc4)o3)cs2)cc1`, the inhibition is 83.7% (active). For `Cc1ccc(Cn2c(C)nc3c(c2=O)c2nc4ccccc4nc2n3Cc2ccco2)cc1`, the inhibition was 47.7%. Turning to `c1cncc(-c2nnc3n2C2(CCCCC2)Cc2ccccc2-3)c1`, the inhibition is 11.2%. With `CC(=O)N1Cc2ccccc2CC1C(=O)O` (stereo unspecified), the inhibition was -18.6%. As for `CC(C)(C)NC(=O)NC(=O)COC(=O)CCC1CCCCC1`, the inhibition was 11.7%. For `COc1cc2c(cc1OC)C(C(=O)NCc1ccco1)C1c3ccccc3CCN1C2=O` (stereo unspecified), the inhibition was 42%. As to `CC(c1ccccc1)n1c(NCCCn2ccnc2)nc2c1c(=O)[nH]c(=O)n2C` (stereo unspecified), the inhibition is 96.2% (active). As for `CCCS(=O)(=O)N1CCCC(C(=O)N2CCN(c3ccccc3)CC2)C1` (stereo unspecified), the inhibition is -1.6%. Regarding `O=C(NCc1cn2ccsc2n1)Nc1cccc(Cl)c1`, the inhibition was -17.8%. For the compound `Cc1ccc(NC(=O)CN2CCC3(O)CCCCC3C2c2ccc3c(c2)OCO3)c(C)c1` (stereo unspecified), the inhibition was 90.4% (active).

Regarding `N#Cc1ccc(C(c2nnnn2CCc2ccccc2)N2CCCCCC2)cc1` (stereo unspecified), the inhibition is 8.8%. On to `C=C(C)COc1ccc(-c2n[nH]c(C)c2-c2ccccc2)c(O)c1`, for which the inhibition was 26.2%.

`CC(Oc1ccc(Cl)cc1)C(=O)Nc1ncccn1` (stereo unspecified): the inhibition is 0.9%.

In the case of `COc1ccc(-c2cn(-c3ccc(C)cc3)c(=O)n2CC(=O)Nc2ccc(OC)c(OC)c2)cc1`, the inhibition is 80.5% (active). Consider `CCc1nc2oc3ccccc3c(=O)c2c(=O)n1Cc1ccc(OC)cc1`, for which the inhibition was 6.4%.

Regarding `CCc1c(C)c2c(C)[nH]nc2oc1=O`, the inhibition is -66%. On to `CCOc1ccc2nc(NCCNS(=O)(=O)c3ccccc3)c(C#N)cc2c1`, for which the inhibition was 22.2%.

Consider `COc1cccc2sc(Nc3nc(C)c(C(C)=O)s3)nc12`, for which the inhibition was 64.5% (active). Turning to `Cc1ccccc1CSCCNC(=O)c1ccc(N(C)S(=O)(=O)c2ccccc2)cc1`, the inhibition is 94.3% (active). With `Cn1cc(CCC(=O)NCc2ccc3c(c2)OCO3)c2ccccc21`, the inhibition is -124%. As for `COC(=O)c1ccc(C2CC(=O)Nc3cc(OC)c(OC)cc32)cc1` (stereo unspecified), the inhibition is 30.2%. Consider `CCc1c(C)nc(N2CCN(Cc3ccccc3)CC2)[nH]c1=O`, for which the inhibition is 10.1%. With `C=CCNc1nnc(SCC(=O)N2CCCCC2)c2ccccc12`, the inhibition was -25.8%. Turning to `CCN(CC)P(=O)(/C(Cl)=C\Nc1c(C)n(C)n(-c2ccccc2)c1=O)N(CC)CC`, the inhibition is -8.4%. Turning to `COc1ccccc1N(CC(=O)N1CCCCC1)S(=O)(=O)c1ccccc1`, the inhibition is 56.8% (active). For the compound `COc1ccc(OCC(=O)NCCc2ccc(S(N)(=O)=O)cc2)cc1`, the inhibition is 41.9%. `O=C1c2ccccc2C2=Nc3ccccc3SC(c3ccccc3F)C12` (stereo unspecified): the inhibition was 8.8%. On to `Cc1nnc(NC(=O)CSc2nc(C3CCCCC3)nc3ccccc23)s1`, for which the inhibition is 20.1%. In the case of `Cc1ccc(-c2nnc(C)c(N3CC(C)OC(C)C3)n2)cc1` (stereo unspecified), the inhibition was 17.3%. As for `O=C(NC(C(=O)NCCN1CCOCC1)C12CC3CC(CC(C3)C1)C2)C1CCCCC1` (stereo unspecified), the figure is 18.3%. As for `O=C(CCn1c(=O)[nH]c2ccccc2c1=O)NCCCN1CCN(c2cccc(Cl)c2)CC1`, the figure is 29.1%; as for `NC(=NC(=O)c1ccccc1)N1CCOCC1`, 4.1%; as for `O=P(O)(CN1CCCCC1)CN1CCCCC1`, -9.6%. With `CN1CCCC(OC(=O)COc2ccc(Br)cc2)C1` (stereo unspecified), the inhibition is -1.2%.

Take `CC(=O)c1cccc(S(=O)(=O)N2CCC(n3nnc4cc(F)ccc43)CC2)c1`: the inhibition is -31%. In the case of `CCC(C)Sc1nc2c(c(=O)[nH]c(=O)n2C)n1CC(O)COc1cccc2ccccc12` (stereo unspecified), the inhibition is 24%. As for `O=C(Nc1ccc(Cl)cc1)OCc1cc(-c2ccccc2)on1`, the figure is 64.4% (active).

`CC(=O)c1cn(CCCCCCCCCCn2cc(C(C)=O)c(=O)[nH]c2=O)c(=O)[nH]c1=O`: the inhibition is 3.4%. Regarding `CC(=O)Nc1cccc(Oc2cc(C#N)c(C#N)cc2N2CCOCC2)c1`, the inhibition was 61.5% (active). As for `O=C(Nc1ncccn1)c1cccs1`, the figure is -3.3%. Regarding `O=C(c1ccc(CN2CCOCC2)cc1)N1CCN(c2ccccc2F)CC1`, the inhibition was 51.8% (active).

In the case of `O=C(COC(=O)c1ccc(S(=O)(=O)N2CCc3ccccc3C2)cc1)NC(=O)NCc1ccco1`, the inhibition is 10.9%.

Take `Cc1nnc(OCC(=O)NCCC2=CCCCC2)c2ccccc12`: the inhibition was -29.1%. As for `Cc1ccc(CNC(=O)C2CC(=O)N(C3CCCCCCC3)C2)cc1` (stereo unspecified), the inhibition is -1.3%.

In the case of `O=C(CN(c1ccccc1)S(=O)(=O)c1ccc(Cl)cc1)Nc1ccccc1C(=O)N1CCCC1`, the inhibition was 92.2% (active). Regarding `CCCC(=O)N=c1sc2cccc(F)c2n1C`, the inhibition was 14.7%. In the case of `O=C(c1ccc(Cl)cc1)c1ccc(OCC(O)CN2CCCCC2)cc1` (stereo unspecified), the inhibition is 7.1%. As for `CCOC(=O)c1cc2c(ccn2C)n1CC(=O)N1CCC(C)CC1`, the inhibition is 29.1%.

On to `CC(C)CNC(=O)COC(=O)/C=C/c1ccccc1[N+](=O)[O-]`, for which the inhibition was -41.6%.

As for `O=C(NCc1ccccc1Cl)c1csc2c1CCCCC2`, the inhibition is -153%. On to `COCn1c(COc2ccccc2)nc2ccccc21`, for which the inhibition was 43.7%. For `Cc1ccnc(-n2sc3ccccc3c2=O)n1`, the inhibition was 30.1%.

Regarding `Cc1ccc(S(=O)(=O)N2C3C=CC(C3)C2C(=O)O)cc1` (stereo unspecified), the inhibition was -4.8%. For `NS(=O)(=O)c1ccc(CCNC(=O)Nc2ccc(Cl)cc2)cc1`, the inhibition was 30.4%.

Take `COc1ccc(-c2cc(C)nc3nc(N)nn23)cc1`: the inhibition is -29.3%. `CCOC(=O)c1c(NC(=O)c2ccc(N3CCOCC3)c([N+](=O)[O-])c2)sc(C)c1C`: the inhibition is 7.5%.

For `O=C(NC1CCCCC1)C1CCCN(S(=O)(=O)c2cccs2)C1` (stereo unspecified), the inhibition was 68.3% (active). As for `CCOc1nc(-c2ccc(OC)cc2)ccc1-c1noc(-c2cc(OC)c(OC)c(OC)c2)n1`, the figure is 8.3%. As to `CCOC(=O)C1=C(C)Nc2sc(C(=O)c3ccc(Br)cc3)c(N)c2C1c1ccc(C(=O)OC)cc1` (stereo unspecified), the inhibition is 91.9% (active). On to `C=C(Br)CN1CCN(CC(=C)Br)CC1`, for which the inhibition was -1.7%. `CCn1c(NCCc2ccc(OC)c(OC)c2)nc2c1c(=O)n(C)c(=O)n2C`: the inhibition was 12.4%. Regarding `CC(C)NC(=O)CSc1ccccc1C(=O)NCc1ccc2c(c1)OCO2`, the inhibition is 16.9%. As for `Cc1cccc2c(=O)n3c(nc12)CCCCC3`, the inhibition was 21%. Regarding `CCOc1cccc(-n2nnnc2-c2ccc(OC)cc2)c1`, the inhibition was 91.4% (active). In the case of `CCOc1ccc(Nc2nc(Cc3nnc(SCC(=O)NC4CCCC4)n3C)cs2)cc1`, the inhibition is 65.6% (active). As for `O=C1CSC(c2cccc(F)c2)N1c1ccccc1F` (stereo unspecified), the figure is 3%; as for `Cc1ccc(C)c(NC(=O)C2CC(=O)N(C(C)C)C2)c1` (stereo unspecified), -14.4%. As for `CCCn1c(O)c(CN2CCCC(C)C2)c(C)c(C#N)c1=O` (stereo unspecified), the figure is 5.2%. As for `COc1cccc(N2C(=O)CC(N3CCN(S(=O)(=O)c4ccccc4)CC3)C2=O)c1` (stereo unspecified), the figure is 6.5%; as for `Cc1cc(Nc2ccccc2)n(CCC#N)n1`, -12.2%; as for `CS(=O)(=O)N(Cc1ccc(Cl)cc1)c1ccc(C(=O)NCCSCc2ccco2)cc1`, 74.1% (active). For the compound `COc1ccc(C(=O)CN2C(=O)NC(C)(c3ccc(C)cc3)C2=O)cc1OC` (stereo unspecified), the inhibition is 17.2%. Regarding `CC(=O)c1cccc(NC(=O)Nc2ccc(C)cc2)c1`, the inhibition was 17.7%. As to `COc1cccc2c1OCC1COc3c(c(=O)n(C)c(=O)n3C)C21` (stereo unspecified), the inhibition was -6%. On to `O=C(NCC(F)(F)F)Nc1nnc(C(F)(F)F)s1`, for which the inhibition is -13.1%. `Cc1ccc(-n2nc3ccc(NC(=O)/C=C/c4ccco4)cc3n2)cc1C`: the inhibition was 34.5%.

Consider `O=C(Nc1ccccc1[N+](=O)[O-])C1C(c2ccccc2)=C1c1ccccc1`, for which the inhibition was 18.8%. Take `O=S(=O)(NCc1cccnc1)c1ccc(Br)s1`: the inhibition is 14.7%. Turning to `CCC(C)NC(=O)CCCc1ccccc1` (stereo unspecified), the inhibition was -17.4%. For the compound `Cn1cc(S(=O)(=O)N2CCC(Cc3ccccc3)CC2)c(=O)n(C)c1=O`, the inhibition is 23.7%. Regarding `COc1ccc(-c2nnn(Cc3nc(N)nc(N4CCCCC4)n3)n2)cc1`, the inhibition is 17.3%.

With `CCOC(=O)N1CCC(N(CCOC)C(=O)Nc2ccc(C)c(C)c2)CC1`, the inhibition is -10.6%.

For `O=C(Cc1ccc(F)cc1)NC1CCCC1`, the inhibition was -37.8%. With `CCN1C(=O)/C(=C2\SC(N3CCCCC3)=NC2=O)c2ccccc21`, the inhibition is -20.1%.
